G9a block – blocks human histone lysine methyltransferase G9a; Q96KQ7; G9a H3K9 monomethylation, AlphaScreen, 2 h; Potency, µM (doses to about 102 µM), without a hit: at the top dose activity, negative = inhibition, most hits filed as inhibitors; hit rate 8.8% among 350,000; further: potency means the concentration at half of the fitted maximal effect; on the % scale 0 is the no-effect control and ±100 the full control effect; nearly all actives have a fitted effect of over 75% in size
Target sequence (Q96KQ7 913-1193 limits assumed): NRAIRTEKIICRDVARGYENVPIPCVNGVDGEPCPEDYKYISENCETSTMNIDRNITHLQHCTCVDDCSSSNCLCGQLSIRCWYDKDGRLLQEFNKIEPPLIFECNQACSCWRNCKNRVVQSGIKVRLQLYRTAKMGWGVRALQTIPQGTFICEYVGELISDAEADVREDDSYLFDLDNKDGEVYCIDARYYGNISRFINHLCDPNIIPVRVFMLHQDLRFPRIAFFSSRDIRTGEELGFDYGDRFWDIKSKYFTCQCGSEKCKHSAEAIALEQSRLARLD
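Using a bead-based AlphaScreen, monomethylated H3K9 product from 2 h room-temperature reactions (G9a 20 nM, peptide 500 nM, SAM 20 uM) was detected with 0.5 ug/mL rabbit anti-H3K9me1 antibody.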
CtBP-E1A inh – inhibitors of CtBP/E1A interaction; AlphaScreen GST-E1A/His-CtBP binding, 1536-well; active compounds read low; activity change, % (no concentration beside the values); hit rate 0.49% among 340,000; AID 651724; in the data active means activity change below about -65%; inconclusive means mostly about -30% to -63%; further: on the % scale 0 is the no-effect control and ±100 the full control effect
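GST-E1A and His-tagged CtBP (125 nM each as 5X stock) were preincubated with pin-transferred compound for 2 h at 37 °C in the dark, then glutathione donor and nickel acceptor beads were added for 1 h before AlphaScreen reading.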
Six1-Eya2 blk – Six1/Eya2 interaction inhibition; activity change, % (test concentration not listed); AlphaScreen GST-Six1/His-Eya2 binding, biochemical; active compounds read low; hit rate 0.56% among 360,000; Q15475+O00167; in the data active means activity change below about -65%; inconclusive means mostly about -30% to -63%; further: on the % scale 0 is the no-effect control and ±100 the full control effect
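Homogeneous AlphaScreen proximity assay pairing GST-Six1 with His-tagged Eya2 (added as 5X mix: 250 nM and 500 nM) in 50 mM Tris pH 8.0, 300 mM NaCl, 1 mM TCEP. Glutathione donor and nickel acceptor beads; 1 h, 37 °C, dark.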
BAZ2B inh – blocks human BAZ2B | Q9UIF8 | AlphaScreen BAZ2B-H3K14Ac peptide displacement | Potency, µM (top dose mostly 114 µM), for inactives: at the top dose activity change, negative = inhibition, actives largely listed as inhibitors | hit rate 4.4% among 360,000 | AID 504333; further: potency means the concentration at half of the fitted maximal effect; on the % scale 0 is the no-effect control and ±100 the full control effect; nearly all actives have a fitted effect of over 60% in size
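In this displacement format the biotinylated H3(5-23) peptide acetylated at Lys14 serves as ligand at 50 nM, with BAZ2B at 50 nM in PBS pH 7.4 containing 0.01% Tween-20. Donor and acceptor beads are 10 ug/mL final.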
HP1b chromo inh – inhibitors of HP1-beta chromodomain binding to methylated histone tails | Potency, µM (doses to about 114 µM), for inactives: top-dose activity change, negative = inhibition, hits mostly inhibitors | P83916 | AID 540317 | AlphaScreen HP1-beta / biotin-H3K9me3 peptide binding | hit rate 0.56% among 390,000; further: potency means the concentration at half of the fitted maximal effect; nearly all actives have a fitted effect of over 70% in size
Target sequence (P83916 whole entry, looked up): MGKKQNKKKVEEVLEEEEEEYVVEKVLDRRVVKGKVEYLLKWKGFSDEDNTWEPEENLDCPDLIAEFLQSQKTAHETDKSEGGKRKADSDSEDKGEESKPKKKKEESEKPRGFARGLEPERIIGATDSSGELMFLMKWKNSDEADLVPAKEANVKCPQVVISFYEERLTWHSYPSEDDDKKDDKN
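Compound inhibition of the preformed complex between 50 nM HP1-beta and 50 nM biotinylated H3K9me3 peptide was read by AlphaScreen. Buffer was PBS pH 7.4 with 0.01% Tween-20. Incubations ran 30 min at room temperature, with 10 ug/mL donor/acceptor beads.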
JMJD2A Tudor – inhibitors of human JMJD2A Tudor domain; O75164; AlphaScreen JMJD2A-Tudor / H3K4me3 peptide binding; Potency, µM (series often up to 114 µM), inactives show at the top dose activity change, negative = inhibition, hits mostly inhibitors; hit rate 4.4% among 390,000; AID 504339; further: potency means the concentration at half of the fitted maximal effect; on the % scale 0 is the no-effect control and ±100 the full control effect; nearly all actives have a fitted effect of over 50% in size
Numbers without * were called inactive; ? = inconclusive; / = no result shown; [ ] = remark or other dose. Rows were chosen to be rich in hits. Some 10% of all compounds tested hit in one or more screens of this group. Unless noted, the call rests on the fitted dose curve; in most records, active means well fitted inhibition curve with a large enough effect; inconclusive means small, poorly fitted or top-dose-only effect; inactive means no such curve, though single readings can be large or run the other way.

SMILES	G9a block	CtBP-E1A inh	Six1-Eya2 blk	BAZ2B inh	HP1b chromo inh	JMJD2A Tudor
CCc1ccccc1NC(=O)CN1C(=O)COc2ccc(S(=O)(=O)Nc3ccccc3)cc21	-29.2%[59 µM]	/	/	-9.0%	4.3%	-16.6%
COc1ccccc1N1CCN(C(=O)c2cc3c(=O)oc4ccc(C)cc4c3s2)CC1	-5.0%[59 µM]	/	/	-4.9%	28.8%	-12.5%
CC(=Nc1ccc(C)cc1C)c1sc2ccccc2c1O	?	/	-6.4	?	19.6%	56.2µM*
Cc1cc(O)c(-c2cc(C(=O)Nc3ccc(S(=O)(=O)N4CCOCC4)cc3)[nH]n2)cc1C	32.1%[59 µM]	-71.8*	?	-2.9%	1.2%	-11.2%
CCCn1c(SCC(=O)Nc2nnc(C)s2)nnc1-c1ccoc1C	-13.5%[12.7 µM]	-1.4	-2.8	0.2%	-12.4%	50.1µM*
COc1ccc(S(=O)(=O)N2CCOCC2)cc1NC(=O)CSc1nnc(N)s1	44.7µM*	2.0	-2.6	6.7%	38.9%	-3.4%
O=C(CN1CCCC1)Nc1cc(F)ccc1F	3.2%	-3.2	6.8	1.5%	30.3%	-13.2%
COC(=O)c1ccc(-c2ccc(/C=N/N3C(=O)C4C5C=CC(C6CC56)C4C3=O)o2)cc1 (configuration not stated)	7.94µM*	-7.9	0.9	56.2µM*	-0.8%	?
O[C@@H]1CN(Cc2cccs2)[C@@H](c2ccc(Cl)cc2)C[C@H]1n1cc(C2CC2)nn1	/	1.1	0.0	/	/	/
CCN1CCN(Cc2ccc(OC)c(OCc3ccccc3)c2)CC1	?	2.1	0.0	-37.7%	8.2%	-19.0%
Cc1cccc(-[n+]2c(C)cc(C)c3c(=O)[nH]c(=O)[nH]c32)c1	50.1µM*	-0.7	-9.8	2.2%	22.5%	-1.3%
CCOC(=O)C1(C)/C(=N/Nc2ccc(Cl)cc2)C(=O)C(=O)N1c1ccccc1 (configuration not stated)	?	20.2	9.9	56.2µM*	?	15.8µM*
O=C(CC1C(=O)NCCN1Cc1cccc(Oc2ccccc2)c1)NCCCn1cccn1 (configuration not stated)	50.1µM*	-0.3	-0.6	-22.0%	9.4%	-25.1%
COc1ccccc1NC(=O)CN1CCN(CC(=O)Nc2ccc(S(N)(=O)=O)cc2)CC1	44.7µM*	/	7.2	4.2%	23.9%	-9.4%
c1ccc(-n2cnc3cc(NCc4cccs4)ccc32)cc1	-6.7%[2.33 µM]	-20.8	-13.3	50.1µM*	-32.1%	56.2µM*
CCc1ccccc1NC(=O)c1cc(S(=O)(=O)N(C)C)ccc1N1CCCC1	10.4%	-2.2	-3.0	-5.0%	18.2%	-6.6%
CC(=O)Nc1sc2c(c1C#N)CCC2	-26.2%	4.1	3.1	-11.4%	33.3%	-4.8%
C=CCn1c(SCC(=O)c2ccc(O)c(O)c2)nnc1-c1cccc(Cl)c1	-3.9%[0.501 µM]	-15.6	-7.0	50.1µM*	-6.1%	?
O=C(COC(=O)c1cccc2c1C(=O)c1ccccc1C2=O)NC1CCCCC1	17.8µM*	?	?	39.8µM*	?	39.8µM*
O=C(O)Cc1sc(N/N=C\c2ccncc2)nc1-c1ccccc1	2µM*	-11.2	-6.6	-21.1%	17.2%	-7.4%[11.4 µM]
O=C(N/N=C/c1c(Cl)cccc1Cl)c1cccc(F)c1	24.6%	8.6	5.2	8.1%	8.7%	-9.5%
Cn1cccc1/C=C1\Cc2ccccc2C1=O	-8.2%[59 µM]	-0.4	-6.5	-25.6%	20.7%	-9.8%
COc1cc(/C=N/Nc2cc(C)nc(NS(=O)(=O)c3ccccc3)n2)ccc1O	-1.9%	-73.4*	-71.0*	-15.5%	6.4%	-8.9%
CO/N=C/c1ccc(N2CCN(C(=O)c3cccc(C(F)(F)F)c3)CC2)c([N+](=O)[O-])c1	?	?	?	?	-28.8%	?
O=C(Nc1nnc(-c2ccccc2Cl)o1)c1ccco1	?	-9.7	-10.6	79.4µM*	12.5%	79.4µM*
COc1ccc(C=C2SC(=S)N(CCCC(=O)Nc3ccc(C(=O)O)c(O)c3)C2=O)cc1OC	/	-20.1	-23.0	/	/	/
COc1ccccc1CNS(=O)(=O)N(C)C	10.3%[59 µM]	3.0	8.7	-1.8%	-9.6%	50.1µM*
COc1ccc(C(=O)N2C(=S)NC(=O)/C2=C\c2ccc(C)cc2)cc1	-0.6%[59 µM]	-7.6	1.5	50.1µM*	-22.9%	50.1µM*
CC(C)NC(=S)NN=C1c2ccccc2-c2ccccc21	15.5%	-4.7	-8.9	-37.1%	-22.7%	-12.0%

Screens from PubChem BioAssay.
